The source of these data is PubChem BioAssay.

The nature of experiment [1]: E. coli DRC41 culture turbidity changes, primary screen, E. coli filamentation inducer project, strain DRC41, OD650, 48 h (AID 1152).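 Further: E. coli MC1000 strain DRC41 lacking acrAB efflux pump and sulA.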 The conditions noted are these: E. coli DRC41 (acrAB sulA), higher = more signal, called active from +8 up or from −8 down.
Experiment [2] in a line: small-molecule binders of probe aLefty1, primary screen, biochemical, small-molecule microarray, 635/667 nm fluorescence (AID 1153).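 Further: score merges spot fluorescence with signal-to-noise ratio from the scanned slide images.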 The conditions noted are these: higher = more signal.
The nature of experiment [3]: PSAC antagonists in infected red cells, primary screen, cell-based, P. falciparum Indochina, OD700, 1 h (AID 1154). The conditions noted are these: P. falciparum Indochina infected RBC osmotic lysis, higher = more signal, called active from +8 up or from −8 down.
Experiment [4] in a line: PSAC antagonists in infected red cells, primary screen, cell-based, P. falciparum Indochina, OD700, 2 h (AID 1155).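 Further: lysis reports solute entry through the parasite surface anion channel PSAC; channel blockers reduce lysis of infected cells.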 The conditions noted are these: P. falciparum Indochina infected erythrocytes, osmotic lysis OD700; higher = more signal, called active from +8 up or from −8 down.
Experiment [5] in a line: osmotic lysis modulators in infected erythrocytes, primary screen, PSAC antagonist project, cell-based, P. falciparum Indochina, OD700, 3 h (AID 1156). The conditions noted are these: higher = more signal, called active from +8 up or from −8 down.
Experiment [6] is described as follows: PSAC antagonists in infected red cells, primary screen, cell-based, P. falciparum Indochina, OD700, 18 h (AID 1157). The conditions noted are these: P. falciparum Indochina infected erythrocytes, osmotic lysis OD700, 18 h; higher = more signal, called active from +8 up or from −8 down.
Experiment [7] in a line: modulators of S6 phosphorylation in cells, primary screen, cell-based, A549, cytoblot, luminescence, serum-stimulated (AID 1158).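 Further: serum-stimulated A549 lung adenocarcinoma cells; signal is phosphorylated S6 detected by cytoblot immunostaining with HRP secondary.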 The conditions noted are these: A549 phospho-S6 cytoblot, 5 h, higher = more signal.
Experiment [8] addresses NADPH oxidase 2 (Homo sapiens) (UniProt P04839). The experiment in a line: NOX2-dependent H2O2 signal modulators, primary screen, NOX inhibitor project, cell-based, HEK293-NOX2, PMA-stimulated, Amplex Red fluorescence (AID 1159). Further: test concentration not given here. The conditions noted are these: 45 min, higher = more signal, called active from +8 up or from −8 down.
The target in experiment [9] is NADPH oxidase 4 (Homo sapiens) (UniProt Q9NPH5). Nature of the experiment: NOX4-dependent H2O2 signal modulators, primary screen, NOX inhibitor project, cell-based, HEK293-NOX4, tetracycline-induced, Amplex Red fluorescence (AID 1160). The conditions noted are these: 45 min, higher = more signal, called active from +8 up or from −8 down.
Experiment [10] deals with NADPH oxidase 5 (Homo sapiens) (UniProt Q96PH1). Nature of the experiment: NOX5-dependent H2O2 signal modulators, primary screen, NOX inhibitor project, cell-based, HEK293-NOX5, Amplex Red fluorescence (AID 1161). The conditions noted are these: HEK293-NOX5, ionomycin, 45 min, higher = more signal.
A short description of experiment [11]: A549 cell viability effects, profiling panel, calcein-AM fluorescence, 48 h, basal (AID 1162). Further: test concentration not given here. The conditions noted are these: higher = more signal.
The nature of experiment [12]: adipocyte viability effects, profiling panel, cell-based, 3T3-L1 adipocytes, calcein-AM fluorescence, 48 h, basal (AID 1163). Further: test concentration not given here. The conditions noted are these: 3T3-L1 adipocytes viability, higher = more signal.
Experiment [13] is described as follows: HepG2 cell viability effects, profiling panel, calcein-AM fluorescence, 48 h, basal (AID 1164). Further: test concentration not given here. The conditions noted are these: higher = more signal.
Experiment [14] in a line: MM1S cell viability effects, profiling panel, calcein-AM fluorescence, 48 h, basal (AID 1165).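 Further: viability of MM1S multiple myeloma cells under basal unstimulated conditions; test concentration not given here.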 The conditions noted are these: higher = more signal.
Experiment [15] in a line: basal RPMI8226 viability, no added stimulus, profiling panel, cell-based, calcein-AM fluorescence, 48 h, PK04 Diversity Set (AID 1166).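 Further: cells grown under basal conditions without added stimulus; test concentration not given here.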 The conditions noted are these: RPMI8226 myeloma viability, higher = more signal.
Experiment [16] in a line: basal HepG2 mitochondrial membrane potential changes, profiling panel, cell-based, JC-1 fluorescence, 24 h, 100 nL compound (AID 1167). Further: test concentration not given here. The conditions noted are these: higher = more signal.
Experiment [17] in a line: basal 3T3-L1 adipocyte mitochondrial potential changes, profiling panel, cell-based, JC-1 fluorescence, 3T3-L1 adipocytes, 24 h, 100 nL compound (AID 1168). Further: test concentration not given here. The conditions noted are these: JC-1 mitochondrial fluorescence, higher = more signal, called active from +8 up or from −8 down.
Experiment [18] is described as follows: basal RPMI8226 mitochondrial membrane potential changes, profiling panel, cell-based, JC-1 fluorescence, 24 h, 100 nL compound (AID 1169). Further: test concentration not given here. The conditions noted are these: RPMI8226 myeloma, JC-1 mitochondrial potential fluorescence, higher = more signal.
Experiment [19] is described as follows: basal MM1S mitochondrial membrane potential changes, profiling panel, cell-based, JC-1 fluorescence, 24 h, 100 nL compound (AID 1170). Further: test concentration not given here. The conditions noted are these: higher = more signal.
Experiment [20] can be described thus: A549 lung cancer cell viability effects, profiling panel, resazurin fluorescence, 24 h, PK04 Diversity Set (AID 1171). Further: test concentration not given here. The conditions noted are these: higher = more signal, called active from +8 up or from −8 down. In general terms: Alamar Blue is a resazurin reagent that responds to reducing activity.

Structures are written as SMILES. The source made the active and inactive calls.

Chain of NADPH oxidase 5 (Homo sapiens) (Q96PH1 whole entry, looked up): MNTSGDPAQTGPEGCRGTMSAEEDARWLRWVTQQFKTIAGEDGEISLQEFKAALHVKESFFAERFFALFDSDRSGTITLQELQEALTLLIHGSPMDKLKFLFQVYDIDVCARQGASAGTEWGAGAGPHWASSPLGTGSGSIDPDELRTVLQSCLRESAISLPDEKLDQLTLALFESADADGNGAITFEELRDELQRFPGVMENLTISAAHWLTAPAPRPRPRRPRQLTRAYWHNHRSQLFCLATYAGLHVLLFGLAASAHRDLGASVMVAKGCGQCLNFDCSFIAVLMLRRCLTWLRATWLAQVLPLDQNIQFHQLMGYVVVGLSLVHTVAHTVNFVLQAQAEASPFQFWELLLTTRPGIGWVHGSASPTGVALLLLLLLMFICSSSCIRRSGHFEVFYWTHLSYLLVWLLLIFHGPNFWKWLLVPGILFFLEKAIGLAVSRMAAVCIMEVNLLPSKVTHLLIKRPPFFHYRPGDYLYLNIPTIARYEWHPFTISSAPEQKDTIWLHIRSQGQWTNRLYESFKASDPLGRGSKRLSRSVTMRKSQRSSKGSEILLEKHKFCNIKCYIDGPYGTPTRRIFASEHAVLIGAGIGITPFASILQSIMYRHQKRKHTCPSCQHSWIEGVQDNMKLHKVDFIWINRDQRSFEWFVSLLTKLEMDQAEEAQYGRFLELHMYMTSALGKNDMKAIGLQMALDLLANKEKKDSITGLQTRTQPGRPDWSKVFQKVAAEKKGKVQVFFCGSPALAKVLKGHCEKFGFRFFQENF
Chain of NADPH oxidase 2 (Homo sapiens) (P04839 whole entry, looked up): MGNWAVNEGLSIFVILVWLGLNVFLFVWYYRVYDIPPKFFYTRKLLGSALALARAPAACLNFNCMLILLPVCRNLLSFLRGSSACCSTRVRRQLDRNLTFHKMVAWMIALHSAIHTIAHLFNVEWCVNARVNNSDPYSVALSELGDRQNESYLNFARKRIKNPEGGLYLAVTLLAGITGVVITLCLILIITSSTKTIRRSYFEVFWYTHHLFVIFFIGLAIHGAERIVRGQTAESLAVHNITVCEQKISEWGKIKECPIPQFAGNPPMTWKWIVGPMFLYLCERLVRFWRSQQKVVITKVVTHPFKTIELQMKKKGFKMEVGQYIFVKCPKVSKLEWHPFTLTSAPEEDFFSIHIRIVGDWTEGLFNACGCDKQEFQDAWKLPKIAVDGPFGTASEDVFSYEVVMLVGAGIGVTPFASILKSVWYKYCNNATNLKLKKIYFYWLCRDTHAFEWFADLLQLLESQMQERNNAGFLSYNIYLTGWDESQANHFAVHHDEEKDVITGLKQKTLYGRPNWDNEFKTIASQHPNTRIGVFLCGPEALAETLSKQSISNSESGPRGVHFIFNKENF
Chain of NADPH oxidase 4 (Homo sapiens) (Q9NPH5 whole entry, looked up): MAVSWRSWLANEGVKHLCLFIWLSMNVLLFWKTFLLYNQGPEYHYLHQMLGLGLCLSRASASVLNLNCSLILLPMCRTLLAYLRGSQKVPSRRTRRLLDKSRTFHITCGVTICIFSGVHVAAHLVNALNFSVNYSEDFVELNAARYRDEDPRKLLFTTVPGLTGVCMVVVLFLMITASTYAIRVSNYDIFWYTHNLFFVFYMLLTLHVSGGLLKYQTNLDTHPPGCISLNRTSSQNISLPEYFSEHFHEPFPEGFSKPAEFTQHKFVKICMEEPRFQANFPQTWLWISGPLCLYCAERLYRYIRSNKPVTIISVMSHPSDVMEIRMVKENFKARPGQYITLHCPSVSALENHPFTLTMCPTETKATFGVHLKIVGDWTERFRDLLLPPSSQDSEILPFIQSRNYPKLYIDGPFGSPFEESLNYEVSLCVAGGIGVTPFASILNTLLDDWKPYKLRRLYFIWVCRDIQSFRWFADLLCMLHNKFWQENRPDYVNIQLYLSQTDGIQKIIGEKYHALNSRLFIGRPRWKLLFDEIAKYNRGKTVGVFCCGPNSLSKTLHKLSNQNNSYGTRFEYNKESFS

Consider `CCCNC(=O)OC[C@H]1O[C@H](CCON=C(C)CCC(=O)OC[C@H]2O[C@H](c3ccccc3)C=C[C@@H]2Oc2ccc(OC)cc2)C=C[C@@H]1Oc1ccc(OC)cc1`, for which the z-score in [1] is 0.3 (inactive); in experiment [3], 2.17 (inactive); in [4] it was 0.767 (inactive); in experiment [5] it was 0.753 (inactive); in [6] it was 0.49 (inactive); in experiment [7] it was -0.441. For the same molecule, the z-score in [8] was -0.245 (inactive); in experiment [9] it was 0.337 (inactive); in [10], -0.295; in [11], 0.415; in [12] it was 0.354; in experiment [13], -0.208. Also, the z-score in [14] is -1.31; in experiment [15], -0.303; in experiment [16], 1.26; in [17] it was 0.000229 (inactive); in experiment [18], 0.625; in experiment [19], 0.33. For the same molecule, in experiment [20], the z-score was 0.748 (inactive). Besides, the composite z-score in experiment [2] is -0.0477.

As to `CCOC(=O)[C@H](Cc1ccccc1)NC(=O)CCC1CC(OC(=O)NCCc2ccc(F)cc2)CC2(CCCC(COC(=O)NCCCN3CCCC3=O)O2)O1` (stereo not given in full), the z-score in experiment [1] was 0.141 (inactive); in experiment [3], -1.36 (inactive); in experiment [4], -0.861 (inactive); in [5] it was -0.0494 (inactive); in [6], -0.445 (inactive); in experiment [7], 0.94. Besides, the z-score in experiment [8] was -0.232 (inactive); in [9], 0.192 (inactive); in experiment [10] it was -1.09; in experiment [11], 1.57; in [12] it was -0.0501; in [13], 0.43. Also, the z-score in experiment [14] is 0.356; in experiment [15], -0.335; in experiment [16], 0.668; in experiment [17] it was -0.182 (inactive); in [18], 0.437; in experiment [19] it was -1.09. In addition, in experiment [20], the z-score was -0.972 (inactive). The molecule further showed a composite z-score in experiment [2] of -0.105.

With `O=C(NN=C1C[C@@H](O)[C@@H](O)[C@@H]2[C@@H]3C(=O)N(C4CCCCC4)C(=O)[C@@H]3CC[C@H]12)OCc1ccccc1`, the z-score in experiment [1] is -0.898 (inactive); in experiment [3], 7.54 (inactive); in [4], 0.844 (inactive); in experiment [5], 0.522 (inactive); in experiment [6] it was 0.551 (inactive); in [7], 0.0279. Also, the z-score in [8] is -0.0856 (inactive); in experiment [9] it was -1.85 (inactive); in experiment [10] it was -0.671; in [11], 0.215; in experiment [12], 0.0766; in experiment [13], -0.822. In addition, the z-score is -0.816 in [14]; -0.284 in [15]; -1.14 in experiment [16]; -0.458 (inactive) in [17]; 0.219 in experiment [18]; 0.703 in experiment [19]. Moreover, the z-score in [20] was -0.401 (inactive). This molecule also showed a composite z-score in experiment [2] of 0.0721.

With `CCOC(=O)[C@H](Cc1ccccc1)NC(=O)CCC1CC(OC(=O)NCc2ccc3c(c2)OCO3)CC2(CCCC(COC(=O)NCCC(C)C)O2)O1` (stereo not given in full), the z-score in experiment [1] was 0.241 (inactive); in experiment [3] it was 25.3 (active); in experiment [4] it was 11.5 (active); in [5] it was 1.26 (inactive); in [6] it was 1.5 (inactive); in [7], 0.274. In addition, the z-score in experiment [8] is 1.3 (inactive); in [9], 0.25 (inactive); in [10], 0.277; in experiment [11], 0.339; in experiment [12], 1.36; in experiment [13], -1.58. The z-score in [14] is -3.41; in experiment [15], -3.9; in [16], 0.162; in experiment [17], -0.375 (inactive); in experiment [18] it was -0.212; in experiment [19], -1.32. In [20], the z-score was -0.149 (inactive). In [2], the composite z-score is -0.0162.
